Laboratory results taken from the supplement of paper PMC10849652.
The full data set covers some 7,900 targets. This sample favours those with a hit. About 0.6% of all pairs of compound and target were hits.

Assays:
Test in all cases: log2 fold change, soluble protein after heating vs DMSO (PISA); higher = thermal stabilisation; K562 cells, 10 uM, 30 min; active = over 0.2 and 3.5 SD of the protein, either way, in both replicates (recomputed)
[1] = compound: C#Cc1cccc(Nc2ncnc3cc(OCCOC)c(OCCOC)cc23)c1 [erlotinib]
In short: (§1)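 K562 cells at 2×10^6 cells/mL were treated with 10 μM compound for 30 min. Aliquots were heated for 3 min across 48°C-58°C, pooled, and extracted in PBS with 0.5% NP-40 at 4°C; soluble protein was the supernatant after 21,000xg for 90 min. Soluble protein was quantified by TMTpro 16plex LC-MS/MS with channel sums equalised, and reported as log2 fold change in thermal stability against DMSO controls, with values from duplicates.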

[2] = compound: C/C(=N\NC(=O)C1=CC(=CC=C1)S(=O)(=O)N2CCOCC2)/C3=C(C=CC(=C3)Cl)O
In short: as §1

[3] = compound: C1=CC(=C(C=C1Cl)C2=NC3=NC=CN=C3C(=N2)NC4=CC=NC=C4)F
In short: as §1

[4] = compound: C1=CC(=CC=C1C2=NC3=C(N2)C=C(C=C3)C(=O)N)OC4=CC=C(C=C4)Cl
In short: as §1

[5] = compound: C1=CC2=C(C=CC(=C2)/C=C\3/C(=O)NC(=NCC4=CC=CS4)S3)N=C1
In short: as §1

[6] = compound: C1=CC2=NC=CN=C2C=C1/C=C/3\C(=O)NC(=O)S3
In short: as §1

[7] = compound: C1=CC=C(C=C1)C2=NC(=C(N2)C3=CC=NC=C3)C4=CC(=C(C=C4)Cl)O
In short: as §1

[8] = compound: C1=CC=C2C(=C1)C3=NNC4=CC=CC(=C43)C2=O
In short: as §1

[9] = compound: C1CCN(C1)C(=O)NC2=CC=CC(=C2)NC3=NC=C(C(=N3)NCCC4=CN=CN4)Br
In short: as §1

[10] = compound: C1CN(CCC1(CC2=CC=C(C=C2)Cl)N)C3=NC=NC4=C3C=CN4
In short: as §1

Measured: log2 fold change

PURA (UniProt Q00577)
Sequence of UniProt Q00577 (Q00577 whole entry, looked up): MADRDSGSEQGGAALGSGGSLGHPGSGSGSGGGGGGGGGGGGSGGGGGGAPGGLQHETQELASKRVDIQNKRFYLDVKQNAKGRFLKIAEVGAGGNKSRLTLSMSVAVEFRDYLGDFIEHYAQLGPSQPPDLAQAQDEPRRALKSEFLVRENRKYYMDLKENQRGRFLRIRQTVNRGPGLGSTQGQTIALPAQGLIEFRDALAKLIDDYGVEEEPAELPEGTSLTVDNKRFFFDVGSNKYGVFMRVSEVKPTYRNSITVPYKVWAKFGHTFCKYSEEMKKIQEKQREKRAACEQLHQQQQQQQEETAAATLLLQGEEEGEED
inactive: [1] -0.244 | [2] -0.208 | [3] -0.319 | [4] 0.101 | [5] -0.156 | [6] 0.013 | [7] -0.137 | [8] -0.051 | [9] 0.179 | [10] -0.102

PEF1 (UniProt Q9UBV8)
Sequence of UniProt Q9UBV8 (Q9UBV8 whole entry, looked up): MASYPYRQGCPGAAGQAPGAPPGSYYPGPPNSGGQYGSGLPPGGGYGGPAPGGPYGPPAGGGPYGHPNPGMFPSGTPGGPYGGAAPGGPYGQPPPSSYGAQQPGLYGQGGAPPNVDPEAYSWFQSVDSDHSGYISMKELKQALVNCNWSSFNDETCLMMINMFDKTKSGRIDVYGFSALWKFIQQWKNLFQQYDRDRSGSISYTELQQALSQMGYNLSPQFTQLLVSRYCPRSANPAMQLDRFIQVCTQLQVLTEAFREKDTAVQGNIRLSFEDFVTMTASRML
inactive: [1] -0.053 | [2] 0.108 | [3] 0.079 | [4] -0.029 | [5] 0.134 | [6] -0.064 | [7] 0.109 | [8] 0.035 | [9] -0.008 | [10] -0.069

PTGES3 (UniProt Q15185)
Sequence of UniProt Q15185 (Q15185 whole entry, looked up): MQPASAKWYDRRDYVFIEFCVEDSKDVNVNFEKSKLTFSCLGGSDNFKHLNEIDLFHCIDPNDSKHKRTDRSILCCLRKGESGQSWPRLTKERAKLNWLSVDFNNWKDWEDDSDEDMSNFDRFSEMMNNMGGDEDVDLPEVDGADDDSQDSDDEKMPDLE
inactive: [1] 0.005 | [2] 0.095 | [3] 0.079 | [4] -0.05 | [5] 0.019 | [6] 0.007 | [7] 0.043 | [8] -0.014 | [9] -0.014 | [10] -0.049

PPID (UniProt Q08752)
inactive: [1] 0.114 | [2] 0.111 | [3] -0.01 | [4] -0.021 | [5] 0.075 | [6] 0.007 | [7] 0.095 | [8] 0.021 | [9] -0.076 | [10] -0.118

PDCD4 (UniProt Q53EL6)
Sequence of UniProt Q53EL6 (Q53EL6 whole entry, looked up): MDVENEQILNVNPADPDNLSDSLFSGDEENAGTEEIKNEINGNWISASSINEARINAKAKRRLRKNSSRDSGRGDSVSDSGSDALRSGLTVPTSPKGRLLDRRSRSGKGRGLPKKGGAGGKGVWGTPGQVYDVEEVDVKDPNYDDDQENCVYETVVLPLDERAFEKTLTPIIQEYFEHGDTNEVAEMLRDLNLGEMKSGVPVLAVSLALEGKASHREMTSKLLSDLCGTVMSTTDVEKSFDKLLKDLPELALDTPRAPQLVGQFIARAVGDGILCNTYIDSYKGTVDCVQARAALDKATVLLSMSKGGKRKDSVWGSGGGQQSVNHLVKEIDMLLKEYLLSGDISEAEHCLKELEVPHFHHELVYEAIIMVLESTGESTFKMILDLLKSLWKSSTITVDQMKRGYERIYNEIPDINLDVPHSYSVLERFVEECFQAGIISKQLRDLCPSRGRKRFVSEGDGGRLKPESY
inactive: [1] 0.107 | [2] -0.041 | [3] 0.14 | [4] -0.051 | [5] 0.16 | [6] 0.145 | [7] 0.072 | [8] 0.108 | [9] 0.024 | [10] 0.027

PLK1 (UniProt P53350)
inactive: [1] -0.027 | [2] 0.035 | [3] 0.006 | [4] 0.079 | [5] -0.041 | [6] -0.017 | [7] -0.018 | [8] 0.058 | [9] -0.003 | [10] -0.039

PRCP (UniProt P42785)
inactive: [1] -0.028 | [2] 0.013 | [3] 0.049 | [4] -0.025 | [5] -0.052 | [6] 0.014 | [7] -0.019 | [8] -0.001 | [9] 0.038 | [10] 0.052

PRKAR2A (UniProt P13861)
active: [10] -0.486
inactive: [1] -0.002 | [2] 0.013 | [3] -0.024 | [4] 0.062 | [5] 0.082 | [6] -0.005 | [7] -0.021 | [8] -0.004 | [9] -0.177

QRICH1 (UniProt Q2TAL8)
inactive: [1] 0.066 | [2] 0.361 | [3] -0.023 | [4] 0 | [5] 0.282 | [6] 0.059 | [7] -0.053 | [8] -0.007 | [9] 0.014 | [10] -0.076

PMM1 (UniProt Q92871)
inactive: [1] -0.021 | [2] -0.041 | [3] 0.004 | [4] 0.065 | [5] 0.1 | [6] 0.002 | [7] -0.007 | [8] -0.049 | [9] 0.001 | [10] 0.036

PCYT1A (UniProt P49585)
Sequence of UniProt P49585 (P49585 whole entry, looked up): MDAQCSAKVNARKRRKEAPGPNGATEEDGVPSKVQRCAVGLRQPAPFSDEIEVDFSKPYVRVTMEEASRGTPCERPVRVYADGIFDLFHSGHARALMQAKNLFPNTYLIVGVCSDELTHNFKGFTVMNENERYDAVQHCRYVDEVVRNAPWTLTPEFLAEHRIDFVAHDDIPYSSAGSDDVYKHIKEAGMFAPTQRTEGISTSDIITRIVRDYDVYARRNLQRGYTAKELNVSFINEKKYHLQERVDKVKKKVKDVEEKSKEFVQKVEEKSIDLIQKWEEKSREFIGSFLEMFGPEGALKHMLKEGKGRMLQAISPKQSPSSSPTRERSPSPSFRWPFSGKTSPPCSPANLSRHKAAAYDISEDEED
inactive: [1] -0.014 | [2] 0.125 | [3] -0.03 | [4] -0.001 | [5] 0.019 | [6] 0.054 | [7] -0.09 | [8] -0.033 | [9] -0.043 | [10] -0.009

PPP2R5A (UniProt Q15172)
inactive: [1] 0.011 | [2] 0.098 | [3] 0.009 | [4] -0.022 | [5] 0.018 | [6] 0.055 | [7] 0.078 | [8] 0.017 | [9] 0 | [10] -0.015

PSMC3 (UniProt P17980)
inactive: [1] -0.039 | [2] -0.107 | [3] -0.037 | [4] 0.008 | [5] -0.059 | [6] -0.025 | [7] -0.002 | [8] -0.001 | [9] 0.026 | [10] -0.004

PMPCB (UniProt O75439)
inactive: [1] -0.022 | [2] 0 | [3] 0.031 | [4] 0.024 | [5] 0.019 | [6] 0.007 | [7] 0.023 | [8] 0.078 | [9] -0.014 | [10] 0.046

PRMT7 (UniProt Q9NVM4)
inactive: [1] 0.093 | [2] 0.132 | [3] 0.064 | [4] -0.017 | [5] 0.142 | [6] 0.018 | [7] -0.109 | [8] -0.039 | [9] 0.031 | [10] -0.031

PGM3 isoform 4 (UniProt O95394)
inactive: [1] 0.001 | [2] 0.094 | [3] 0.045 | [4] 0.103 | [5] 0.092 | [6] 0.001 | [7] 0.042 | [8] 0.064 | [9] -0.005 | [10] -0.053

PTPN23 (UniProt Q9H3S7)
Sequence of UniProt Q9H3S7 (Q9H3S7 whole entry, looked up): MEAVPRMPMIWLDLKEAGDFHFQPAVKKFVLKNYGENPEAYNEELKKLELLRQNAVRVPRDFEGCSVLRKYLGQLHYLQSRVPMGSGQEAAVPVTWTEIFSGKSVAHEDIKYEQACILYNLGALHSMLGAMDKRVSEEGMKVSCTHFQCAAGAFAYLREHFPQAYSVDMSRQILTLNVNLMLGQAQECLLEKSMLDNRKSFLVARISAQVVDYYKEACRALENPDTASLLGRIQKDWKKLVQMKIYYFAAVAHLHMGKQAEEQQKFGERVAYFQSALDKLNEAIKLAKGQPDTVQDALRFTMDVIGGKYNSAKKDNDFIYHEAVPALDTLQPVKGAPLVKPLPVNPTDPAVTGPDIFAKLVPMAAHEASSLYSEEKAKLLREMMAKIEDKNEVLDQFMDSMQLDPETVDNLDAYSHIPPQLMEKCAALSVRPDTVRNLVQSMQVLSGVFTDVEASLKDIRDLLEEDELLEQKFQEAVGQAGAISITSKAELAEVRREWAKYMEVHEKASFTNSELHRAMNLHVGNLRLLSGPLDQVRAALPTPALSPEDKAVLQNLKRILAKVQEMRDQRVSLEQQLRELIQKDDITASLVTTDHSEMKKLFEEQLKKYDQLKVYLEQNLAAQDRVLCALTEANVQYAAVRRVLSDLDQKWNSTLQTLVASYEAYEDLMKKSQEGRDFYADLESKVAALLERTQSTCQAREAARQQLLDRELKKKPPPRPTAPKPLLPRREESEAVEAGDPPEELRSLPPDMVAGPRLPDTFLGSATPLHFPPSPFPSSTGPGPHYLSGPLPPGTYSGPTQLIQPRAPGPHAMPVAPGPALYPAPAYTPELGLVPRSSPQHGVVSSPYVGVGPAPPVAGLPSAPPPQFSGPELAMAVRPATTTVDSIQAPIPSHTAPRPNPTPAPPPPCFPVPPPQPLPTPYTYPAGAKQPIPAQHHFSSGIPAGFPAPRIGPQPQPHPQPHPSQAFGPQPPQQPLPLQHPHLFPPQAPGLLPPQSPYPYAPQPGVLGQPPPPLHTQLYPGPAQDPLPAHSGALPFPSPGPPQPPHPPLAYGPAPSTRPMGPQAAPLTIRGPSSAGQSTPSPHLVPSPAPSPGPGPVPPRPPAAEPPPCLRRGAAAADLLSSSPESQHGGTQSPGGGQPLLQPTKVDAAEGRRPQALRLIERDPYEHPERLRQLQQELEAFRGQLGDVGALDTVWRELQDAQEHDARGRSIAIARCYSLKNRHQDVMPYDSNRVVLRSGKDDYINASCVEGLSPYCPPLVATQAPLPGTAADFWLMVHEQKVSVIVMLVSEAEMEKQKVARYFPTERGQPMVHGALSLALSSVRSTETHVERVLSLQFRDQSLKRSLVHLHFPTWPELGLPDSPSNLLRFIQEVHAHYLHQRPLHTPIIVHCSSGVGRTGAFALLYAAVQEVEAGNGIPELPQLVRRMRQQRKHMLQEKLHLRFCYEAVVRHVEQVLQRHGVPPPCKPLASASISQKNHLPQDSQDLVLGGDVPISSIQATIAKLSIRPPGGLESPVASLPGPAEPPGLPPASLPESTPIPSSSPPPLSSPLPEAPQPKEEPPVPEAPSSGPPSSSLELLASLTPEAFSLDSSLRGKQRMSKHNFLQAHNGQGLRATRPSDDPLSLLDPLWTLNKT
inactive: [1] 0.092 | [2] 0.158 | [3] -0.007 | [4] -0.048 | [5] 0.041 | [6] 0.018 | [7] 0 | [8] 0.006 | [9] -0.048 | [10] -0.029

PLEKHM2 (UniProt Q8IWE5)
inactive: [1] 0.228 | [2] 0.07 | [3] 0.034 | [4] -0.03 | [5] 0.075 | [6] 0.069 | [7] 0.082 | [8] -0.065 | [9] -0.005 | [10] -0.066

PPP1R35 (UniProt Q8TAP8)
inactive: [1] 0.137 | [2] -0.064 | [3] -0.038 | [4] 0.029 | [5] 0.01 | [6] 0.034 | [7] 0.021 | [8] -0.031 | [9] 0.009 | [10] 0.001

PMM2 (UniProt O15305)
inactive: [1] 0.03 | [2] -0.034 | [3] 0.008 | [4] -0.02 | [5] 0.023 | [6] 0.003 | [7] -0.014 | [8] -0.019 | [9] -0.004 | [10] 0.05

PDS5A (UniProt Q29RF7)
inactive: [1] 0.225 | [2] 0.132 | [3] 0.04 | [4] -0.227 | [5] 0.05 | [6] -0.176 | [7] 0.14 | [8] 0.108 | [9] -0.25 | [10] -0.267

PBX2 (UniProt P40425)
inactive: [1] 0.111 | [2] 0.076 | [3] 0.055 | [4] 0.007 | [5] 0.009 | [6] -0.039 | [7] 0.091 | [8] -0.098 | [9] -0.036 | [10] -0.269

POM121 (UniProt Q96HA1)
Sequence of UniProt Q96HA1 (Q96HA1 whole entry, looked up): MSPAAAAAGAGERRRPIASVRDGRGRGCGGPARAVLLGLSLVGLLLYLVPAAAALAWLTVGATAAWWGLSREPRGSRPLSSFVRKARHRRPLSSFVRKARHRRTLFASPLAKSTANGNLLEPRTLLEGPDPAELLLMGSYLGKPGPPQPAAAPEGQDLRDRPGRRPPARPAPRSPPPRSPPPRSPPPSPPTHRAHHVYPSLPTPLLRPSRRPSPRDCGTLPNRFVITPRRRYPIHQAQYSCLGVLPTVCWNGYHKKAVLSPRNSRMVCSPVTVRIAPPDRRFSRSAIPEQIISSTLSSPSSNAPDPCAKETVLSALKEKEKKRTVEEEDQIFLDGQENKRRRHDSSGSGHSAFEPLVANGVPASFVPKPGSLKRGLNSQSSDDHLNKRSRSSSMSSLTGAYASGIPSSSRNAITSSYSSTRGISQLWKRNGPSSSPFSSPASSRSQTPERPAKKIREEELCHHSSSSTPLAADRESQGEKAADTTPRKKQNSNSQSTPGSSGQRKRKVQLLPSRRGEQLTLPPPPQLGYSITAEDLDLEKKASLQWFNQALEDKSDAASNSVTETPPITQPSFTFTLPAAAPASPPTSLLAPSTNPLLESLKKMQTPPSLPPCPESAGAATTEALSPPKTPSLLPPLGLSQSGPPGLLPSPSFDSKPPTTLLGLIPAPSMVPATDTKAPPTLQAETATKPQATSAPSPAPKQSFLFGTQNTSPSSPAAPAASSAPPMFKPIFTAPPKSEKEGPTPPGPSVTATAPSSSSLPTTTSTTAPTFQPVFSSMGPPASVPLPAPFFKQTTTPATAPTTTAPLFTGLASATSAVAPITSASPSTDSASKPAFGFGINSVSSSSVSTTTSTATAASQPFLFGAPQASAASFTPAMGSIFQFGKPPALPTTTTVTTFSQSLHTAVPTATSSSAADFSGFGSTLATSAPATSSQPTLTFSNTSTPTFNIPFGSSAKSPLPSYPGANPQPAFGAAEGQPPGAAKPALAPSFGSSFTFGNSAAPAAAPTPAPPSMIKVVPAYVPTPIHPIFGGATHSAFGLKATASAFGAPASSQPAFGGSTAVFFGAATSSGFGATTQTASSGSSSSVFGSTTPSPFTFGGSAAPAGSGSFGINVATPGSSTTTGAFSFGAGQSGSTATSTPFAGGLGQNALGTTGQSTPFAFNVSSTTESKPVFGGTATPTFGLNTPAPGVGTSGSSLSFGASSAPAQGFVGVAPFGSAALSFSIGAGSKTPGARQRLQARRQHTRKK
inactive: [1] -0.013 | [2] -0.075 | [3] -0.127 | [4] 0.033 | [5] 0.118 | [6] -0.008 | [7] -0.137 | [8] -0.185 | [9] -0.087 | [10] -0.106

QRSL1 (UniProt Q9H0R6)
Sequence of UniProt Q9H0R6 (Q9H0R6 whole entry, looked up): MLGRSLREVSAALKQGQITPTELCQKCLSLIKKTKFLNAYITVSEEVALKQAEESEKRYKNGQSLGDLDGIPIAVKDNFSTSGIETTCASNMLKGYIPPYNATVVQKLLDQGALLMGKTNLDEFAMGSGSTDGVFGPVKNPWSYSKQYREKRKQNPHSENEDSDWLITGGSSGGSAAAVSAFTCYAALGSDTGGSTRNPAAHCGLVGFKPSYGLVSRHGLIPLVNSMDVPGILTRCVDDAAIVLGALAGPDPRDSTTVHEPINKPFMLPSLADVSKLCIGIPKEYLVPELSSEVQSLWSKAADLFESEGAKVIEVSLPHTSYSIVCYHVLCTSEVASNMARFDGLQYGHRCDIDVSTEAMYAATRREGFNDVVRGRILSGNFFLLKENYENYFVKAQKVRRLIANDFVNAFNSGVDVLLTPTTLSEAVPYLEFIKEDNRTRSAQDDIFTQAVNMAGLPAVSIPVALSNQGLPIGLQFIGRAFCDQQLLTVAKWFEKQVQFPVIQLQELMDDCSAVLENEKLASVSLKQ
inactive: [1] 0.024 | [2] 0.052 | [3] 0.118 | [4] -0.002 | [5] 0.06 | [6] -0.023 | [7] 0.071 | [8] -0.032 | [9] 0.017 | [10] -0.116

PPIL1 (UniProt Q9Y3C6)
inactive: [1] 0.019 | [2] -0.009 | [3] -0.027 | [4] -0.012 | [5] 0.024 | [6] 0.061 | [7] -0.013 | [8] -0.025 | [9] -0.007 | [10] -0.027

PSMA3 (UniProt P25788)
inactive: [1] -0.052 | [2] -0.075 | [3] 0.016 | [4] 0.028 | [5] -0.073 | [6] -0.025 | [7] -0.023 | [8] 0.002 | [9] -0.008 | [10] 0.044

PPP4R3B (UniProt Q5MIZ7)
inactive: [1] 0.022 | [2] 0.023 | [3] 0.013 | [4] -0.023 | [5] 0.083 | [6] 0.028 | [7] -0.023 | [8] -0.019 | [9] -0.003 | [10] -0.027
